# Shown are actives, neighbours in structure and some others; about 21% of the full set was active somewhere.
# HCV inhibitor = qHTS Assay for Inhibitors of Hepatitis C Virus (HCV) | Huh7.5.1 HCVcc-Cre infection, luciferase reporter, 44 h | Potency, µM (series often up to 41.8 µM), for inactives: top-dose activity change, negative = inhibition, hits mostly inhibitors | 340,000 tested, 3.4% active | AID 651820, 2012; also: potency is read from the fitted curve at half-maximal effect; % is scaled to controls: 0 for no effect and ±100 for the full control effect
#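 Compounds are dispensed onto cells plated 4 h earlier at 1,000 per well, with HCVcc-Cre virus (about 0.5 moi) added next. Following 44 h of culture, luminescent signal is measured for 15 sec after 15 min with substrate at room temperature.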
# Pf growth 48h = Primary qHTS for delayed death inhibitors of the malarial parasite plastid, 48 hour incubation; P. falciparum luciferase growth in erythrocytes, 48 h; Potency, µM (series often up to 28.7 µM), for inactives: top-dose activity change, negative = inhibition, hits mostly inhibitors; 310,000 tested, 5.9% active; AID 504832, 2011; also: potency is read from the fitted curve at half-maximal effect; % is scaled to controls: 0 for no effect and ±100 for the full control effect
#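 Firefly luciferase activity from engineered P. falciparum reports growth; inhibitors lower the luminescent signal. Cultures contained 2% hematocrit erythrocytes at 0.1% final parasitemia.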
# Cycloheximide cs = Cycloheximide Counterscreen for Small Molecule Inhibitors of Shiga Toxin; cell reporter, cycloheximide protein synthesis inhibition counterscreen; max response, %; 300,000 tested, 12% active; in the data active = max response mostly above about 13%, no sharp cut-off; inactive = mostly below about 14%; also: read at 38.3 µM for the half of the compounds with a filed dose; 0% is about no effect
# AMA1-RON2 inh = qHTS for Inhibitors of AMA1-RON; Towards Development of Antimalarial Drug Lead: Primary Screen. AlphaScreen AMA1-biotinylated RON2 peptide binding. Potency, µM (highest dose often 58.2 µM), without a hit: at the highest dose activity change, negative = inhibition, actives largely listed as inhibitors. Plasmodium falciparum AMA1 (3D7) - RON2 peptide interaction. AID 720542, 2013. 360,000 tested, 0.2% active;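 also: potency is read from the fitted curve at half-maximal effect; 0% = vehicle wells and -100% = peptide control; nearly all actives have a fitted effect of over 45% in size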
#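 AMA1 (3D7) with his tag at 25 nM final met compounds first, then biotinylated RON2 peptide at 25 nM; detection used donor plus acceptor beads, 10 µg/mL apiece, read by AlphaScreen after 30 min at room temperature.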
# Pf growth 96h = Primary qHTS for delayed death inhibitors of the malarial parasite plastid, 96 hour incubation; P. falciparum luciferase reporter growth, 96 h; Potency, µM (series often up to 28.7 µM), for inactives: top-dose activity change, negative = inhibition, most hits filed as inhibitors; 320,000 tested, 6.9% active; AID 504834, 2011; also: potency is read from the fitted curve at half-maximal effect; % is scaled to controls: 0 for no effect and ±100 for the full control effect
#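 Readout is luminescence from an integrated firefly luciferase in P. falciparum. Red cells, 2% hematocrit and 0.05% parasitemia final, were cultured with compound through two parasite generations (96 hours) at 37 C, 5% CO2.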
# Shiga toxin inh = A qHTS for Small Molecule Inhibitors of Shiga Toxin; Vero cells, Shiga toxin protein synthesis inhibition reporter; inhibition, % at 38.7 µM; 290,000 tested, 9.2% active; in the data active = inhibition mostly above about 28%, no sharp cut-off; inactive = mostly below about 43%; also: 0% is about no effect
# * marks the source's active call; other numbers are inactive results; i = inactive; ? = inconclusive; / = no result shown; [ ] = remark or other dose. Unless noted, calls follow the shape of the dose curve; as a rule, active = well fitted curve in the direction sought with a large enough effect; inconclusive = small, poorly fitted or top-dose-only effect, or another doubt; inactive = no such curve, though single readings can be large; an effect the other way counts as inactive or inconclusive.
SMILES,HCV inhibitor,Pf growth 48h,Cycloheximide cs,AMA1-RON2 inh,Pf growth 96h,Shiga toxin inh
Cc1cccc(/C=N/NC(=O)CC(=O)NCCc2ccccc2)c1,9%,/,/,9%,/,/
COc1cccc(CC(=O)Nc2ccc(S(=O)(=O)Nc3nc(C)cc(C)n3)cc2)c1,27%,-2%,-1,9%,20%,-9
CCNC(=O)CSc1nnc(-c2cccc(S(=O)(=O)N(CC)CC)c2)n1CCc1ccccc1,-7%,?,-2,12%,?,-5
O=C(CCC1CCCN(C2C3CC4CC(C3)CC2C4)C1)NCc1ccc(F)c(F)c1 (centres undefined),-14%,-23%,-2,-9%,4%,-9
Cc1cc(C)n(-c2ccc(Cl)c(C(=O)O)c2)n1,28%,73%,44*,14%,21%,46
CCc1c(C)nc(SCC(=O)Nc2ccc3c(c2)OCCO3)[nH]c1=O,1%,3%,10,3%,79%,22
CC(C)(C)OC(=O)N1CCN(C(=O)Nc2ccc3c(c2)OCCO3)CC1,9%,173%,24*,1%,50%,26
CC(C(=O)N1CCc2ccccc2C1)N1C(=O)c2ccccc2C1=O (centres undefined),21%,12%,-2,12%,12%,-11
COc1ccc(C(=O)NNC(=S)NC(=O)C(C)(C)C)cc1,?,?,21,73%,8%,20
CC1(C)Cc2c(C#N)c(NCC3CCCO3)nc(-c3ccco3)c2CO1 (centres undefined),?,?,-3,19%,/,-11
Cc1cc(N/N=C2/CCCc3ccccc32)nc2ccccc12,?,?,54*,6%,?,57*
CCCCCNS(=O)(=O)c1cc2c3c(c1)CCC(=O)N3CCC2,-9%,-2%,-1,-5%,16%,-6
Cn1c(O)c(N=NC(=O)CNC(=O)c2ccco2)c2ccccc21,-7%,-1%,-1,-6%,47%,-9
CCc1nc2ccc(C(=O)N(C)CCCN(C)C)cn2c1N(C)C(=O)C1CCCCC1,/,/,/,-2%,/,/
COc1cc(CNCCCCO)ccc1OCc1ccccc1F,?,42%,18*,3%,22%,57*
Cc1ccccc1C(=O)NCC(=O)OC(C)C(=O)NCc1ccco1 (centres undefined),22%,28%,/,0%,-2%,/
Cc1cc(NC(=O)CSc2nnc(Nc3ccccc3C)s2)no1,-14%,?,-3,37%,?,-3
COc1cc(/C=N/N=C/c2cc(OC)c(O)c(OC)c2)cc(OC)c1O,37%,10µM*,10,-12%,4.1µM*,-2
O=C1NC[C@H](CCCCN2C[C@H](Cc3ccccc3)N(CCc3ccccc3)C(=O)C2=O)N(CCC2CCCCC2)C1=O,/,/,/,0%,/,/
O=C(NC(=S)Nc1ccc(Cc2ccncc2)cc1)c1ccccc1F,-25%,?,24*,45%,11%,41
O=c1c2ccccc2ncn1CCCOc1ccccc1[N+](=O)[O-],?,72%,26*,9%,26%,82*
O=[N+]([O-])c1cc(S(=O)(=O)C(F)(F)F)ccc1NCC1CCCO1 (centres undefined),-20%,20%,12,-13%,6%,32*
O=C(NCCCc1ccccc1)c1cccc(NC(=O)C2CCCCC2)c1,4.5µM*,/,/,16%,/,/
Cc1ccc(S(=O)(=O)Nc2ccc3nc(C)sc3c2)c(C)c1,?,-25%,/,-8%,?,/
CN(c1ccccc1)S(=O)(=O)c1cccc(NC(=O)CCNC(=O)c2ccc(Cl)cc2)c1,?,?,/,-2%,?,/
SMILES,HCV inhibitor,Pf growth 48h,Cycloheximide cs,AMA1-RON2 inh,Pf growth 96h,Shiga toxin inh
Cc1cc(O)c(C(C)C)cc1NC(=O)Nc1ccc([N+](=O)[O-])cc1,?,/,/,-4%,/,/
Cc1cccc(OCCSCc2nc3ccccc3[nH]2)c1,6.3µM*,?,-2,-3%,?,-9
c1ccc2oc(-c3ccn[nH]3)cc2c1,0%,111%,39*,4%,83%,90*
O=C(/C=C/c1cnc2ccccc2n1)NC12CC3CC(CC(C3)C1)C2,12%,-40%,54*,?,?,136*
C[C@H](C(=O)CC(=O)OC(C)(C)C)[C@H](O)c1ccccc1,-4%,38%,9,1%,89%,-1
O=[N+]([O-])c1ccc(Cc2ccccn2)c([N+](=O)[O-])c1,-13%,/,/,-3%,/,/
O=C(C1=C[C@H](c2ccc(Br)cc2)C[C@H](OCc2ccc(CO)cc2)O1)N1CCN(Cc2ccc3c(c2)OCO3)CC1,?,?,-4,-19%,7.4µM*,-4
CCCNC(=O)C1(C)CCN(C(=O)c2ccc3snnc3c2)C1 (centres undefined),/,/,/,12%,/,/
CNc1ncnc2ccc(-c3c(C)noc3C)cc12,/,-2%,/,/,-17%,/
O=C(NCCc1ccccc1)c1ccc(Cl)c([N+](=O)[O-])c1,?,83%,64*,-5%,30%,136*
CC[C@]12c3[nH]c4ccc(Cl)cc4c3CCN1C(=O)[C@@H](CC(=O)NCc1cccc(C(F)(F)F)c1)C[C@@H]2C(=O)N1CCN(C(=O)c2ccco2)CC1,32µM*,/,/,-26%,/,/
CCOP(=O)(OCC)c1nc(-c2ccccc2)oc1NCc1ccccc1,-6%,7.4µM*,0,4%[11.6 µM],2.6µM*,7
CCOCCCN1C(=O)CN(C2CCCCCC2)C(=O)C1c1ccc(OC)cc1 (centres undefined),1%,?,-8,-8%,0.83µM*,-2
Cc1cc(C(=O)Nc2ccccc2C)on1,10%,18%,0,0%,37%,-2
Cc1cc(C)nc(NC(=O)Nc2ccc3c(c2)OCO3)c1,2%,152%,47*,10%,33%,65*
Cc1ccccc1C(=O)Nc1ccc(C(=O)N/N=C/c2ccccn2)cc1,-1%,8%,-1,51%,10%,-8
COc1ccc(C(=O)N/C(=C\c2cccc3ccccc23)C(=O)NCCc2c[nH]c3ccccc23)cc1OC,?,2.9µM*,10,-16%,5.9µM*,20
COc1ccc(-c2cn3cccnc3n2)cc1NC(=O)C1CCCC1,19%,?,-3,-5%,11%,-9

# Screens from PubChem BioAssay.
